# Source: PubChem
# Vaccinia stage – blocks a specific stage of Vaccinia orthopoxvirus infection | actives 0.01% (n = 89,000) | Vaccinia-infected cells, mCherry/Venus stage reporter fluorescence; active compounds read low | activity change (mCherry), % (no concentration beside the values); in the data active means activity change below about -37%, passing the limit was not always enough; tested in A549 cells
# Starred values were filed as active, the others as inactive. Many of the other results were omitted from the sample, so hits are more common in it than they were.
SMILES,Vaccinia stage
C[C@@H]1CN([C@@H](C)CO)C(=O)c2cc(-c3cncnc3)cnc2O[C@@H]1CN(C)C(=O)Cc1ccccc1,8
COc1cc(CN2CC3(CCN(S(=O)(=O)c4cccs4)CC3)c3c(n(C)c4cc(OC)ccc34)[C@H]2CO)cc(OC)c1,-16
CCCNC(=O)N1CC(=O)N2[C@H](C1)[C@H](c1ccc(-c3cccc(C)c3)cc1)[C@@H]2CO,10
C[C@@H]1CCCCO[C@H](CN(C)C(=O)c2ccncc2)[C@@H](C)CN([C@@H](C)CO)C(=O)c2cc(NC(=O)c3ccccc3)ccc2O1,10
CN1CCN(C(=O)c2cc3c(c(-c4cccc(C#CCC5CCCC5)c4)n2)[C@@H](CCO)N(S(=O)C(C)(C)C)C3)CC1 (stereo partly specified),-65*
CN(C)C(=O)c1ccc(-c2cccc(-c3nc(C(=O)NC4CCCCC4)cc4c3[C@@H](CCO)N([S@](=O)C(C)(C)C)C4)c2)cc1,-51*
COCC(=O)N1[C@@H](CO)[C@@H](c2ccccc2)C12CN(C(=O)c1cccc(F)c1)C2,-10
O=C(c1ccncc1)N1CC(=O)N2[C@H](C1)[C@@H](c1ccc(-c3ccccc3)cc1)[C@@H]2CO,-1
O=C(c1cccc(F)c1)N1C[C@@H]2[C@H](c3ccccc31)[C@H](CO)N2C(=O)C1CCCC1,-5
O=C(NC1CCC1)[C@H]1[C@H](CO)[C@H]2Cn3c(ccc(-c4ccccc4F)c3=O)[C@H]2N1Cc1ccccn1,-4
CCCNC(=O)c1cc2c(c(-c3cccc(-c4ccncc4)c3)n1)[C@@H](CCO)N(S(=O)(=O)CC)C2,17
C[C@@H]1CCCCO[C@@H](CN(C)C)[C@H](C)CN([C@@H](C)CO)C(=O)c2cc(NC(=O)CCC(F)(F)F)ccc2O1,13
O=C(C[C@H]1C=C[C@@H](NC(=O)Nc2ccc3c(c2)OCO3)[C@@H](CO)O1)NCc1ccc(F)cc1,4
C[C@H](CO)N1C[C@H](C)[C@H](CN(C)S(=O)(=O)c2cn(C)cn2)Oc2ncc(/C=C/c3ccccc3)cc2C1=O,24
C[C@@H]1CN([C@H](C)CO)C(=O)c2cc(NC(=O)NC3CCCCC3)ccc2O[C@@H](C)CCCCO[C@H]1CN(C)S(=O)(=O)c1ccccc1,-2
CCC(=O)N1CC2(C1)[C@H](c1ccc(C3=CCCC3)cc1)[C@H](CO)N2C(=O)COC,15
C=CCOC(=O)[C@@]12O[C@]3(COC[C@H](c4ccccc4)N3C1=O)[C@@H]1C(=O)N(c3ccccc3)C(=O)[C@@H]12,-10
Cc1noc(C)c1C(=O)N(C)C[C@H]1OCc2ccccc2-c2ccccc2C(=O)N([C@H](C)CO)C[C@@H]1C,13
C[C@@H]1CN([C@H](C)CO)C(=O)Cc2cc(NS(=O)(=O)c3ccccc3)ccc2O[C@@H]1CN(C)CC1CCCCC1,-5
COCC(=O)Nc1ccc2c(c1)C(=O)N(C)[C@@H]1CC[C@H](CC(=O)NCc3ccccc3)O[C@@H]1CO2,7
O=S(=O)(c1ccc(Cl)cc1)N1CCN(Cc2cccc(OCCO)c2)CC1,-18
CCC(=O)N1CC(=O)N2[C@H](CO)[C@@H](c3ccc(C#Cc4cccc(OC)c4)cc3)[C@H]2C1,-32
CCCC(=O)N1CCC2(CC1)CN(C(=O)C1CCCCC1)[C@H](CO)c1[nH]c3cc(OC)ccc3c12,-6
COc1ccc2c3c([nH]c2c1)[C@H](CO)N(Cc1ccc2c(c1)OCO2)CC31CN(C(=O)Nc2c(C)noc2C)C1,-2
O=C(NCc1ccncn1)[C@@H]1[C@@H](CO)[C@@H]2Cn3c(ccc(-c4ccccc4)c3=O)[C@@H]2N1CC1CC1,5
SMILES,Vaccinia stage
C[C@H]1CN([C@@H](C)CO)C(=O)c2cccc(NC(=O)CCCCCC(=O)Nc3ccccc3N)c2O[C@H]1CN(C)S(=O)(=O)c1ccc(F)cc1,-13
O=C(Nc1ccc(C(F)(F)F)cc1)Nc1ccc2c(c1)[C@H]1C[C@H](CC(=O)N3CCc4ccccc4C3)O[C@@H](CO)[C@H]1O2,-15
CC(C)NC(=O)NCC[C@@H]1CC[C@@H](NS(=O)(=O)c2ccccc2)[C@H](CO)O1,11
C[C@H](CO)N1C[C@H](C)[C@H](CN(C)C(=O)c2ccccc2)Oc2ncc(C3=CCCC3)cc2C1=O,-5
CO[C@H]1CN(C)C(=O)c2cc(NC(=O)Nc3c(C)noc3C)ccc2OC[C@H](C)N(CC2CC2)C[C@H]1C,-4
CC(C)NC(=O)N(C)C[C@H]1Oc2cc(C#C[C@@H](C)O)ccc2S(=O)(=O)N([C@H](C)CO)C[C@H]1C,33
CC(C)NC(=O)[C@@]1(C)c2ccccc2C(=O)N(Cc2ccc(OC(F)(F)F)cc2)[C@H]1c1ccc(CO)cc1,15
C[C@@H]1CCCCO[C@@H](CN(C)S(=O)(=O)c2ccccc2)[C@@H](C)CN([C@@H](C)CO)C(=O)c2cc(NS(C)(=O)=O)ccc2O1,35
COC(=O)C(CC#Cc1ccc2c(c1)[C@]1(C(=O)N2)[C@H](c2ccc(OCCO)cc2)N2[C@H](c3ccccc3)[C@H](c3ccccc3)OC(=O)[C@H]2[C@@H]1C(=O)N1CCCCCCC1)C(=O)OC,1
CN(C)C(=O)c1ccc(-c2cccc(-c3nc(C(=O)NC4CCCC4)cc4c3[C@H](CCO)N([S@@](=O)C(C)(C)C)C4)c2)cc1,-36*
CCCNC(=O)c1cc2c(c(-c3cccc(-c4cccc(F)c4)c3)n1)[C@H](CCO)N([S@@](=O)C(C)(C)C)C2,-46*
O=C(N[C@H]1CC[C@H](CCNC(=O)C2CCOCC2)O[C@H]1CO)c1ccncc1,-3
CC(C)[C@@H](CO)NC(=O)[C@H]1[C@@H](c2ccccc2)N(c2ccccc2)O[C@@H]1C,9
O=C(N[C@@H]1C=C[C@H](CC(=O)N2CCc3ccccc3C2)O[C@H]1CO)C1CCOCC1,2
COCC#Cc1ccc([C@@H]2[C@H]3CN(C(=O)C4CCC4)CC(=O)N3[C@H]2CO)cc1,-1
COc1ccc2c3c([nH]c2c1)[C@@H](CO)N(C(=O)CN1CCOCC1)CC31CN(C(C)=O)C1,22
O=C(Nc1ccc2c(c1)[C@H]1C[C@H](CC(=O)N3CCOCC3)O[C@@H](CO)[C@H]1O2)c1cccnc1,-1
C[C@H]1CN([C@@H](C)CO)C(=O)c2cc(NC(=O)CCCCCC(=O)Nc3ccccc3N)ccc2O[C@H]1CN(C)S(=O)(=O)c1ccccc1,4
COc1ccccc1-c1cccc(-c2nc(C(=O)N3CCN(C)CC3)cc3c2[C@@H](CCO)N([S@](=O)C(C)(C)C)C3)c1,-1
CNC(=O)C[C@@H]1CC[C@H]2[C@@H](COc3ccc(NC(=O)Nc4ccccc4)cc3C(=O)N2C)O1,-5
OC[C@@H]1Nc2ccc(-c3cccc(F)c3)cc2[C@@H]2[C@H]1CCN2Cc1ccc(F)cc1,-18
O=C(CC1CC1)N1CC(=O)N2[C@@H](CO)[C@@H](c3ccc(-c4ccccc4)cc3)[C@@H]2C1,-2
C[C@H](O)C#Cc1ccc2c(c1)O[C@H](CN(C)Cc1ccccc1)[C@@H](C)CN([C@@H](C)CO)S2(=O)=O,-26
C[C@H](CO)N1C[C@H](C)[C@@H](CN(C)C(=O)CC2CC2)Oc2ncc(-c3ccc(C#N)cc3)cc2C1=O,15
OC[C@H]1[C@H](c2ccc(-c3ccc(F)cc3)cc2)[C@@H]2CN(Cc3cccnc3)CCCCN12,-10
C[C@H](CO)N1C[C@H](C)[C@@H](CN(C)Cc2ccccc2)Oc2cc(C#C[C@@H](C)O)ccc2S1(=O)=O,-16
Cc1ccc(S(=O)(=O)N(C)C[C@H]2OCCCC[C@@H](C)Oc3ccc(NC(=O)NC4CCCCC4)cc3C(=O)N([C@@H](C)CO)C[C@H]2C)cc1,-33
CC(C)NC(=O)Nc1ccc2c(c1)CC(=O)N([C@@H](C)CO)C[C@@H](C)[C@H](CN(C)C)O2,24
COc1ccc2c3c(n(C)c2c1)[C@H](CO)N(C(=O)C1CCCC1)CC31CN(Cc2cccc(F)c2)C1,-24
CCS(=O)(=O)N1CCC2(CC1)CN(C(=O)c1ccc(F)cc1)[C@@H](CO)c1c2c2ccc(OC)cc2n1C,-15
